Calls of active or inactive are those of the source.

The test system of assay [1] is Plasmodium falciparum Sir2 (PF13_0152, Sir2A). Briefly: pfSir2 binders on small-molecule microarrays, primary screen, biochemical, small-molecule microarray, 635 nm fluorescence (AID 1098).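 Note: score merges spot fluorescence intensity with its signal-to-noise ratio.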 As to conditions: small-molecule microarray binding, fluorescence 635 nm; higher = more signal.
Assay [2] is described as follows: small-molecule microarray binders of probe aDKK1, primary screen, biochemical, biotinylated probe, 635/667 nm fluorescence (AID 1099).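 Note: score merges 667nm spot fluorescence with signal to noise across triplicate slides.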 Particulars: higher = more signal.
Assay [3] can be described thus: small-molecule microarray binders of probe aCHRDL2, primary screen, biochemical, biotinylated probe, 635/667 nm fluorescence (AID 1100). Particulars: higher = more signal.
Assay [4] can be described thus: splicing luciferase reporter signal modulators, primary screen, spliceosome inhibition project, cell-based, HEK293, splice +/- reporter (AID 1101).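 Note: HEK293 cells carrying a splicing-competent luciferase reporter gene; test concentration not given here.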 Particulars: luminescence, 24 h, higher = more signal, called active from +8 up or from −8 down.
The target of assay [5] is Fibroblast growth factor 10 (Homo sapiens) (UniProt O15520). Briefly: FGF10 binders on small-molecule microarrays, primary screen, biochemical, small-molecule microarray, 635 nm fluorescence (AID 1102). Particulars: FGF10 binding, fluorescence 635 nm, higher = more signal.
Assay [6] has as its system glycogen synthase kinase-3 (GSK3A per assay name; protocol says GSK3B). Briefly: GSK3 binders on small-molecule microarrays, primary screen, biochemical, small-molecule microarray, 635 nm fluorescence, GSK3A (AID 1103). Note: the record names both GSK3A and GSK3B. As to conditions: small-molecule microarray binding, fluorescence 635 nm; higher = more signal.
In assay [7] the target is Epidermal growth factor receptor (Homo sapiens) (UniProt P00533). Nature of the assay: EGFR binders on small-molecule microarrays, primary screen, biochemical, small-molecule microarray, 635 nm fluorescence (AID 1104).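 Note: score merges 667 nm emission intensity with spot signal to noise over triplicate slides.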 Particulars: EGFR binding, higher = more signal.
Assay [8] concerns the target Follistatin-related protein 3 (Homo sapiens) (UniProt O95633). Briefly: FSTL3 binders on small-molecule microarrays, primary screen, biochemical, small-molecule microarray, 635 nm fluorescence (AID 1105).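 Note: score merges emission near 667 nm and signal to noise per printed spot across three slides.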 Particulars: FSTL3 binding, higher = more signal.
Assay [9] addresses Dickkopf-related protein 1 (Homo sapiens) (UniProt O94907). Nature of the assay: DKK1 binders on small-molecule microarrays, primary screen, biochemical, small-molecule microarray, 635 nm fluorescence scan (AID 1106).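 Note: score merges emission near 667 nm with signal to noise over three replicate slides.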 As to conditions: DKK1 binding, higher = more signal.
In assay [10] the test system is Inhibin beta A chain (activin A). Nature of the assay: INHBA (activin A) binders on microarrays, primary screen, biochemical, small-molecule microarray, 635 nm fluorescence scan (AID 1107).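 Note: mouse activin A protein probed at 4.33 µg/mL on printed slides; score merges bound-protein fluorescence near 667 nm with spot signal-to-noise.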 Particulars: small-molecule microarray binding, higher = more signal.
Assay [11] has as its system Human papillomavirus type 1a protein E7 (residues 44-93). Nature of the assay: HPV1a E7 fragment binders on microarrays, primary screen, biochemical, small-molecule microarray, residues 44-93, 635 nm fluorescence (AID 1108).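 Note: E7 fragment applied at 1 µg/mL in TBST for 1 h at 4 C; score combines spot fluorescence with its signal to noise ratio.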 Particulars: small-molecule microarray binding, fluorescence 635 nm; higher = more signal.
A short description of assay [12]: modulators of HCV replicon luciferase signal, primary screen, HCV replication inhibitor project, Huh7 cells, luciferase reporter (AID 1109).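 Note: huh7 hepatoma cells harbouring a luciferase neomycin HCV replicon reporter; luciferase luminescence as measure of HCV replicon replication; test concentration not given here.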 As to conditions: 48 h, higher = more signal. Background: A replicon is a self-replicating genome or part of one, used to study replication in cells.
In assay [13] the target is Left-right determination factor 2 (Homo sapiens) (UniProt O00292). Nature of the assay: LEFTY2 binders on small-molecule microarrays, primary screen, biochemical, small-molecule microarray, 635 nm fluorescence scan (AID 1110). Particulars: LEFTY2 binding, higher = more signal.
Assay [14] concerns the target Calmodulin-1 (Homo sapiens) (UniProt P0DP23). Nature of the assay: CALM1 binders on microarrays, EGTA buffer, profiling panel, biochemical, small-molecule microarray, Cy5-labelled CALM1 (AID 1111).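 Note: labelled calmodulin applied in Tris saline Tween buffer holding calcium plus EGTA and DTT.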 As to conditions: Cy5-CALM1 binding fluorescence, higher = more signal.
For assay [15] the target is unchanged. Briefly: calcium-bound CALM1 binders on microarrays, profiling panel, artefact control for SMM control-protein annotation, biochemical, small-molecule microarray, Cy5-labelled CALM1, plus calcium (AID 1112).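 Note: score merges spot fluorescence with signal to noise from triplicate slides.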 Particulars: Cy5-CALM1 binding fluorescence, higher = more signal.
A short description of assay [16]: small-molecule microarray binders of probe aWnt5a, primary screen, biochemical, biotinylated probe, 635/667 nm fluorescence (AID 1113).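 Note: score merges 667 nm fluorescence intensity with signal-to-noise per printed feature.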 As to conditions: higher = more signal.
Assay [17] is described as follows: small-molecule microarray binders of probe aShh, primary screen, biochemical, biotinylated probe, 635/667 nm fluorescence (AID 1114).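 Note: probe is biotin-labelled aShh protein from a stem cell growth factor screen; measures binding of labelled protein to compounds printed on the slide; score merges feature fluorescence at 667 nm with signal-to-noise.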 Particulars: higher = more signal.
Assay [18] in a line: small-molecule microarray binders of probe aNog, primary screen, biochemical, biotinylated probe, 635/667 nm fluorescence (AID 1115).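 Note: probe is biotinylated aNog protein used at 0.15 µg/mL for 1 h at 4 C; z-score combines 667 nm fluorescence of each spot with its signal to noise.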 As to conditions: higher = more signal.
Assay [19] has as its target Torsin-1A-interacting protein 1 (Homo sapiens) (UniProt Q5JTV8). Briefly: LAP1 binders from COS7 cell lysate, primary screen, small-molecule microarray, 635/667 nm fluorescence (AID 1116). As to conditions: COS7-hLAP1 lysate binding, 635 nm fluorescence, higher = more signal.
In assay [20] the target is Alpha-bungarotoxin (Bungarus multicinctus) (UniProt P60615). Nature of the assay: alpha-bungarotoxin binders on microarray, profiling panel, artefact control for SMM control protein annotation, biochemical, small-molecule microarray, Alexa647 label, 635/667 nm fluorescence (AID 1117). As to conditions: alpha-BTX-A647 binding fluorescence, higher = more signal.
Chain of Alpha-bungarotoxin (Bungarus multicinctus) (P60615 whole entry, looked up): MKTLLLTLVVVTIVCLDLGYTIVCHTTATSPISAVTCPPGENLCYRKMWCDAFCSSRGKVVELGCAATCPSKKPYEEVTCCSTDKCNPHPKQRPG

Chain of Left-right determination factor 2 (Homo sapiens) (O00292 whole entry, looked up): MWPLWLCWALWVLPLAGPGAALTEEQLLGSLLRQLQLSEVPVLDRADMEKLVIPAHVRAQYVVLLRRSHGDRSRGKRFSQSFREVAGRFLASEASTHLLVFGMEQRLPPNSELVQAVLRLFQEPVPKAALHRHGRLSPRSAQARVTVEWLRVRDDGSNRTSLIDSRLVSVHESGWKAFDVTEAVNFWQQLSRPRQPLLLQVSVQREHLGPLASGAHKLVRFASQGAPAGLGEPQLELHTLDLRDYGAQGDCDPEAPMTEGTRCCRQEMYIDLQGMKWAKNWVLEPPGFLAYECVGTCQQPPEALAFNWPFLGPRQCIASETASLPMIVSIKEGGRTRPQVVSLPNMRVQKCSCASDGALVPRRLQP
Chain of Torsin-1A-interacting protein 1 (Homo sapiens) (Q5JTV8 whole entry, looked up): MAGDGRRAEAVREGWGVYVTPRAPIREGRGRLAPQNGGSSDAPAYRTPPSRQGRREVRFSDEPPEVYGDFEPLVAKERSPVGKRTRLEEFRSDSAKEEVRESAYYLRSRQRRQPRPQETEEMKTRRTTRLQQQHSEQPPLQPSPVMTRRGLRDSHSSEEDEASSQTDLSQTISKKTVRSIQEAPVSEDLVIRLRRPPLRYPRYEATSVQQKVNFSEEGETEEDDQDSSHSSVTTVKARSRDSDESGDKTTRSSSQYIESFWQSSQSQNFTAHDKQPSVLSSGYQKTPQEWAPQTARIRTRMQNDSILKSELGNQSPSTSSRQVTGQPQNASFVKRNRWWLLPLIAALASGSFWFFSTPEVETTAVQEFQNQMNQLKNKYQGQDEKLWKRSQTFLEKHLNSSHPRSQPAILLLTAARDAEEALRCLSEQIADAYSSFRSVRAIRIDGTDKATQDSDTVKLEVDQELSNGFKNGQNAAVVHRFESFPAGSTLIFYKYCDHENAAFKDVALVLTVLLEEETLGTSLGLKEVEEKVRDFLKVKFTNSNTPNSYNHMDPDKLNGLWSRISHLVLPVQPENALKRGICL
Chain of Follistatin-related protein 3 (Homo sapiens) (O95633 whole entry, looked up): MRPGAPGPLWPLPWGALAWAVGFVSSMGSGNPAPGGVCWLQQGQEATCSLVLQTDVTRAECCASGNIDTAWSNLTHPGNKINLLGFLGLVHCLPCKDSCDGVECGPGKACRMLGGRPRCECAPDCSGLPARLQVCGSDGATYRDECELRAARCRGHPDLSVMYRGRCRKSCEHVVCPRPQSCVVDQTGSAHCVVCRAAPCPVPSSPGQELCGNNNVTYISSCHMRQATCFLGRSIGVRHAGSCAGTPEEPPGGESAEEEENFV
Chain of Epidermal growth factor receptor (Homo sapiens) (P00533 whole entry, looked up): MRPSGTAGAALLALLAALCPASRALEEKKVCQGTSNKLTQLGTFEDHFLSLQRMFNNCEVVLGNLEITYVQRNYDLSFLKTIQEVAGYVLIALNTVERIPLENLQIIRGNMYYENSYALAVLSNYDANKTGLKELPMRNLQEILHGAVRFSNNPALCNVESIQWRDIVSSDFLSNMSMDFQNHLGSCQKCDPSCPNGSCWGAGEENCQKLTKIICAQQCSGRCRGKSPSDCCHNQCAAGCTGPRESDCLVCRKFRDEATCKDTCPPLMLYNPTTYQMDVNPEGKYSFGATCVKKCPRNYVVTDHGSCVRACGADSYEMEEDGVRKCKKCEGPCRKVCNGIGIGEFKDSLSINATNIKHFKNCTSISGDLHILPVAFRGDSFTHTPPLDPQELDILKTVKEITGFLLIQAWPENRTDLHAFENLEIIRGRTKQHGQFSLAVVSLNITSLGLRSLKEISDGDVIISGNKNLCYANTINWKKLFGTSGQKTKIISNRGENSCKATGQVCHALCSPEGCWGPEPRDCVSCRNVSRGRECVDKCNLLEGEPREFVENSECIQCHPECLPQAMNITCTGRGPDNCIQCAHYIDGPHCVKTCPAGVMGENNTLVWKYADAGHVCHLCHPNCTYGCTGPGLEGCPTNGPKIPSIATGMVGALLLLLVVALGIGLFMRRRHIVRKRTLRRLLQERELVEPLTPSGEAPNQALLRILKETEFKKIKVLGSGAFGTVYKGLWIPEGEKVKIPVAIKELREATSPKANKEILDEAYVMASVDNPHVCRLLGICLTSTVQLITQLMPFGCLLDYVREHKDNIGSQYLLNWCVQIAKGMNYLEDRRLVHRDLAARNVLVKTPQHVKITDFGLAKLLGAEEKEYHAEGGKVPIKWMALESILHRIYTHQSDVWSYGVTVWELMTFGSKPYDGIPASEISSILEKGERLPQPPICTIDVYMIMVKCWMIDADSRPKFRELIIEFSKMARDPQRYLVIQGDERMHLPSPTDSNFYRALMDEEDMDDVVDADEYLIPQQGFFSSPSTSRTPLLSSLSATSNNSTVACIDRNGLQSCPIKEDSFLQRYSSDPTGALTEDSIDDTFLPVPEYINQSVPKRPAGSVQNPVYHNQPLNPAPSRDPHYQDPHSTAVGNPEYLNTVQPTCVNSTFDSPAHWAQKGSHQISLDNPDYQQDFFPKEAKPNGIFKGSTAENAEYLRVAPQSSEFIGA
Chain of Fibroblast growth factor 10 (Homo sapiens) (O15520 whole entry, looked up): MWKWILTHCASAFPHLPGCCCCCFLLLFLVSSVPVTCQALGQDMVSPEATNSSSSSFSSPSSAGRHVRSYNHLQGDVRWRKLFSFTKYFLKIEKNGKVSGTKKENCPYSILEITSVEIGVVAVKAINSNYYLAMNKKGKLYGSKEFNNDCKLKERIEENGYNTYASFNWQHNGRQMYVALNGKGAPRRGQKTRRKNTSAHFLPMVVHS
Chain of Dickkopf-related protein 1 (Homo sapiens) (O94907 whole entry, looked up): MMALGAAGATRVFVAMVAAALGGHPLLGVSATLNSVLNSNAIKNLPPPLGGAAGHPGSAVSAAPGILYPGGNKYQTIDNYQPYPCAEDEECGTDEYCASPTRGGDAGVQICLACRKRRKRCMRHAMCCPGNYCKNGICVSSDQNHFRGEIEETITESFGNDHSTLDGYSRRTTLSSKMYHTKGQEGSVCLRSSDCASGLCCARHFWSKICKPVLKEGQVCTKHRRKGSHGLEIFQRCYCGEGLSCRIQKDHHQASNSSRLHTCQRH

Turning to `C#CCCCON=C1[C@H]2CCn3c(=O)n([C@@H](CC)c4ccccc4)c(=O)n3[C@H]2[C@H](O)[C@@H]2O[C@H]12`, the composite z-score in assay [1] was 1.1; in [2], -0.175; in assay [3], -0.317; in assay [5], 0.581; in assay [6], -0.51; in [7], 0.179. Besides, the composite z-score is 0.34 in assay [8]; 0.209 in [9]; 0.228 in [10]; -0.194 in assay [11]; 0.0878 in assay [13]; -0.184 in assay [14]. Further, the composite z-score in [15] was -0.483; in assay [16], -0.0799; in assay [17], -0.0295; in assay [18], -0.35; in assay [19] it was -0.0356; in [20], -0.151. Further, the z-score in assay [4] is 6.03 (inactive); in assay [12] it was -3.43.

For `CC(CCN1CCCc2nc(C)c(C)cc21)=NOC[C@@H](C)[C@H](OCc1ccccc1)C(C)C`, the composite z-score was -0.438 in [1]; -0.359 in assay [2]; -0.623 in [3]; -0.569 in [5]; -0.715 in assay [6]; -0.771 in [7]. The composite z-score was -0.413 in [8]; -0.265 in assay [9]; 0.356 in assay [10]; -1.39 in assay [11]; -0.196 in assay [13]; -1 in [14]. For the same molecule, the composite z-score was -0.387 in assay [15]; -0.0685 in assay [16]; -0.138 in [17]; -0.255 in assay [18]; -0.187 in assay [19]; -1.1 in assay [20]. Further, the z-score in assay [4] was -0.81 (inactive); in [12] it was -0.148.

As for `CC(CCC(=O)OC[C@H]1O[C@H](C#Cc2ccccc2)C=C[C@@H]1Oc1ccc(C)cc1)=NO[C@H](C)c1cn([C@@H]2COC[C@H]2O)nn1`, the composite z-score in assay [1] was 0.261; in assay [2], -0.2; in [3], -0.383; in [5], 0.162; in [6] it was -0.267; in [7], 0.238. Moreover, the composite z-score in assay [8] is 0.22; in assay [9] it was 0.285; in assay [10] it was 0.203; in assay [11], -0.231; in [13] it was 0.431; in [14] it was -0.411. For the same molecule, the composite z-score in assay [15] was -0.208; in assay [16], -0.0512; in assay [17], -0.138; in [18], 0.354; in assay [19] it was -0.465; in assay [20], -0.493. Further, the z-score in [4] is -1.45 (inactive); in assay [12], -1.66.

`Cc1cc(C)c(-c2cc([C@H](C)ON=C[C@@H](C)[C@H](OCc3ccccc3)C(C)C)on2)c(C)c1`: the composite z-score was -0.761 in [1]; -0.143 in assay [2]; -0.0987 in [3]; 0.149 in assay [5]; -1.17 in assay [6]; -0.101 in assay [7]. In addition, the composite z-score is -0.0283 in assay [8]; -0.034 in [9]; 0.874 in [10]; -1.42 in assay [11]; -0.0341 in assay [13]; -0.27 in assay [14]. The composite z-score is -0.34 in assay [15]; -0.0403 in assay [16]; 0.0815 in assay [17]; -0.168 in [18]; -0.601 in [19]; 0.108 in assay [20]. The z-score in [4] is -0.34 (inactive); in assay [12], -2.06.

Turning to `COc1ccc(OC[C@@H](CO)OC)cc1`, the composite z-score in assay [1] is -0.276; in assay [2], -0.233; in [3], -0.401; in assay [5], 0.428; in assay [6], 0.405; in [7], 0.202. In addition, the composite z-score in assay [8] is 0.475; in assay [9] it was 0.321; in assay [10], 0.512; in assay [11], 0.0047; in [13], 0.178; in assay [14] it was -0.584. Besides, the composite z-score was -0.671 in [15]; -0.244 in assay [16]; 0.0639 in assay [17]; -0.0448 in assay [18]; 0.551 in assay [19]; 0.0276 in [20]. Besides, the results for the z-score in assay [4] and in assay [12] were 1.18 (inactive) and -0.719, respectively.

The values above are taken from PubChem BioAssay.
